{"source": "PubChem BioAssay AID1069", "about": "(NMMLSC, 2008)", "note": "The source made the active and inactive calls.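 Rule for the calls: active = high combined rank on largest and smallest cell-count-weighted shift across three tests, rank score above 45, floors 50 and 25 (some results past the limit were not filed as active); inactive = the rest.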"}
{"assay": "activators of LNCaP cell differentiation, retest, confirmation, side scatter shift, flow cytometry (AID 1069);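 note: LNCaP human prostate cancer cells in low-serum medium with charcoal-stripped FBS; percent of cells with raised granularity gated so DMSO controls show 10%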", "details": "4 d, at 100 µM, stronger effect = higher value"}
{"smiles": "O=C(NCC(c1cccnc1)N1CCOCC1)c1cccc(Cl)c1", "note": "(centres undefined)", "side scatter shift": "11.4% (inactive)"}
{"smiles": "COc1ccc(-c2ccc(-c3nnn(CC(C)=O)n3)cc2)cc1", "side scatter shift": "11.7% (inactive)"}
{"smiles": "COc1ccc(-c2ccc(-c3noc(-c4ccccc4)n3)c(OC)n2)cc1", "side scatter shift": "56.7% (inactive)"}
{"smiles": "COc1ccc2c(c1OC)C(=O)N(C(C)C(=O)O)C2=O", "note": "(centres undefined)", "side scatter shift": "17.9% (inactive)"}
{"smiles": "C=CCn1cc(C(=O)N2CCN(C)CC2)c(=O)c2cc(S(=O)(=O)N3CCCC3)ccc21", "side scatter shift": "8.9% (inactive)"}
{"smiles": "Cc1ccccc1-c1nc(CN2CCC(C(=O)NCCC3=CCCCC3)CC2)c(C)o1", "side scatter shift": "9.1% (inactive)"}
{"smiles": "CCN1CCCC1CNC(=O)c1cc2c(-c3ccc(Cl)cc3)nn(C)c2s1", "note": "(centres undefined)", "side scatter shift": "35.7% (active)"}
{"smiles": "O=C(NCCCN1CCN(c2ccccc2F)CC1)C1CCN(S(=O)(=O)c2cccs2)CC1", "side scatter shift": "22.7% (inactive)"}
{"smiles": "Cn1c(C(=O)NCCCN2CCN(c3ccccc3F)CC2)cc2c(=O)[nH]c3ccccc3c21", "side scatter shift": "33.3% (inactive)"}
{"smiles": "CCCNC(=O)C1CN(S(=O)(=O)c2ccccc2)CCN1S(=O)(=O)c1ccccc1", "note": "(centres undefined)", "side scatter shift": "13.3% (inactive)"}
{"smiles": "Cc1ccccc1-c1nc(CN2CCC(C(=O)NCc3ccco3)CC2)c(C)o1", "side scatter shift": "41.1% (inactive)"}
{"smiles": "CCOC(=O)c1[nH]c(C)c(C(=O)NC2CCCCCC2)c1C", "side scatter shift": "4.8% (inactive)"}
{"smiles": "CCOC(=O)c1c(C)n(C)c2ccc(OCC(O)CNC(CC)CO)cc12", "note": "(centres undefined)", "side scatter shift": "58.6% (active)"}
{"smiles": "CCSc1nnc(Cn2c(=O)sc3ccccc32)n1-c1ccccc1C", "side scatter shift": "20.5% (inactive)"}
{"smiles": "CCCOc1ccc2nc(NC(=O)OC)[nH]c2c1", "side scatter shift": "8.3% (inactive)"}
{"smiles": "Cc1cc(N2CCC(N(C)C3CCCC3)CC2)nc2cc(O)ccc12", "side scatter shift": "65.4% (inactive)"}
{"smiles": "COc1ccccc1N1CCN(Cc2cc(Br)c(O)c3ncccc23)CC1", "side scatter shift": "35.3% (inactive)"}
{"smiles": "COc1ccc2nc3oc(C(=O)NCc4cccs4)cc3cc2c1", "side scatter shift": "3.9% (inactive)"}
{"smiles": "COc1ccc(CCN2CCC(Nc3nc4ccccc4n3Cc3ccc(F)cc3)CC2)cc1", "side scatter shift": "0% (active)"}
{"smiles": "O=C(NC1CCCC1)C1CCN(S(=O)(=O)c2cccc3cccnc23)CC1", "side scatter shift": "15.9% (inactive)"}
{"smiles": "Cc1oc(-c2ccccc2F)nc1CN1CCC(C(=O)NC2CC2)CC1", "side scatter shift": "13.5% (inactive)"}
{"smiles": "Cc1oc(-c2ccc(Cl)cc2)nc1CN1CCC(C(=O)N2CCN(Cc3ccccc3)CC2)CC1", "side scatter shift": "33.3% (active)"}
{"smiles": "CCN(CC)CCCNC(=O)c1cc(-c2ccc(Cl)c(Cl)c2)on1", "side scatter shift": "22.7% (inactive)"}
{"smiles": "COc1cccc(Oc2cnc(N)nc2-c2ccc(OC)cc2O)c1", "side scatter shift": "22.2% (inactive)"}
{"smiles": "COc1ccc(N2CCN(CCCNC(=O)C3(S(=O)(=O)c4ccc(Cl)cc4)CC3)CC2)cc1", "side scatter shift": "26.9% (inactive)"}
{"smiles": "O=C(O)C1CCCCC1C(=O)Nc1cnn(Cc2ccccc2)c1", "note": "(centres undefined)", "side scatter shift": "19% (inactive)"}
{"smiles": "Cc1cc(=O)n2nc(N3CCCC(C(=O)NCc4ccco4)C3)sc2n1", "note": "(centres undefined)", "side scatter shift": "7.4% (inactive)"}
{"smiles": "CCC(CC)C(=O)Nc1cccc(C(=O)NCc2ccco2)c1", "side scatter shift": "14.1% (inactive)"}
{"smiles": "Cc1cc(O)c(-c2cc(C(=O)Nc3ccc(S(=O)(=O)N4CCOCC4)cc3)[nH]n2)cc1C", "side scatter shift": "5.6% (inactive)"}
{"smiles": "CCOC(=O)N1CCC(NC(=O)C2CCCN(Cc3nc(-c4cccc(Cl)c4)oc3C)C2)CC1", "note": "(centres undefined)", "side scatter shift": "21.2% (inactive)"}
{"smiles": "Cc1ccc(C2=Nc3ccccc3NC(C)(c3ccc(C)o3)C2)o1", "note": "(centres undefined)", "side scatter shift": "7.1% (inactive)"}
{"smiles": "Cc1cccc(-c2nc(CN3CCCC(C(=O)NC4CCC(C)CC4)C3)c(C)o2)c1", "note": "(centres undefined)", "side scatter shift": "40% (inactive)"}
{"smiles": "Cc1noc(/C=C/c2ccco2)c1S(=O)(=O)N1CCC(C(=O)N2CCc3ccccc3C2)CC1", "side scatter shift": "54.6% (active)"}
{"smiles": "C=CCn1c(=N)n(CC(O)COc2ccc(OC)cc2)c2ccccc21", "note": "(centres undefined)", "side scatter shift": "18.9% (inactive)"}
{"smiles": "CCn1c(=O)cc(OCC(=O)O)c2ccccc21", "side scatter shift": "31.8% (inactive)"}
{"smiles": "COc1ccc(-n2cc(-c3ccccc3)c3c(N4CCN(CCO)CC4)ncnc32)cc1", "side scatter shift": "33.3% (inactive)"}
{"smiles": "Cn1c(=O)n(C)c2cc(CN3C(=O)OC(C)(C)C3(C)O)ccc21", "note": "(centres undefined)", "side scatter shift": "7.1% (inactive)"}
{"assay": "activators of LNCaP cell differentiation, retest, confirmation, side scatter shift, flow cytometry (AID 1069);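 note: LNCaP human prostate cancer cells in low-serum medium with charcoal-stripped FBS; percent of cells with raised granularity gated so DMSO controls show 10%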", "details": "4 d, side scatter shift, at 10 µM, stronger effect = higher value", "units": {"side scatter shift": "%"}}
{"smiles": "O=C(NCC(c1cccnc1)N1CCOCC1)c1cccc(Cl)c1", "note": "(centres undefined)", "side scatter shift": 13.9}
{"smiles": "COc1ccc(-c2ccc(-c3nnn(CC(C)=O)n3)cc2)cc1", "side scatter shift": 2.95}
{"smiles": "COc1ccc(-c2ccc(-c3noc(-c4ccccc4)n3)c(OC)n2)cc1", "side scatter shift": 22.5}
{"smiles": "COc1ccc2c(c1OC)C(=O)N(C(C)C(=O)O)C2=O", "note": "(centres undefined)", "side scatter shift": 5.3}
{"smiles": "C=CCn1cc(C(=O)N2CCN(C)CC2)c(=O)c2cc(S(=O)(=O)N3CCCC3)ccc21", "side scatter shift": 1.6}
{"smiles": "Cc1ccccc1-c1nc(CN2CCC(C(=O)NCCC3=CCCCC3)CC2)c(C)o1", "side scatter shift": 24.8}
{"smiles": "CCN1CCCC1CNC(=O)c1cc2c(-c3ccc(Cl)cc3)nn(C)c2s1", "note": "(centres undefined)", "side scatter shift": 56.7}
{"smiles": "O=C(NCCCN1CCN(c2ccccc2F)CC1)C1CCN(S(=O)(=O)c2cccs2)CC1", "side scatter shift": 3.7}
{"smiles": "Cn1c(C(=O)NCCCN2CCN(c3ccccc3F)CC2)cc2c(=O)[nH]c3ccccc3c21", "side scatter shift": 11.1}
{"smiles": "CCCNC(=O)C1CN(S(=O)(=O)c2ccccc2)CCN1S(=O)(=O)c1ccccc1", "note": "(centres undefined)", "side scatter shift": 8}
{"smiles": "Cc1ccccc1-c1nc(CN2CCC(C(=O)NCc3ccco3)CC2)c(C)o1", "side scatter shift": 3.2}
{"smiles": "CCOC(=O)c1[nH]c(C)c(C(=O)NC2CCCCCC2)c1C", "side scatter shift": 8.6}
{"smiles": "CCOC(=O)c1c(C)n(C)c2ccc(OCC(O)CNC(CC)CO)cc12", "note": "(centres undefined)", "side scatter shift": 3.3}
{"smiles": "CCSc1nnc(Cn2c(=O)sc3ccccc32)n1-c1ccccc1C", "side scatter shift": 9.7}
{"smiles": "CCCOc1ccc2nc(NC(=O)OC)[nH]c2c1", "side scatter shift": 2.95}
{"smiles": "Cc1cc(N2CCC(N(C)C3CCCC3)CC2)nc2cc(O)ccc12", "side scatter shift": 22.5}
{"smiles": "COc1ccccc1N1CCN(Cc2cc(Br)c(O)c3ncccc23)CC1", "side scatter shift": 17.4}
{"smiles": "COc1ccc2nc3oc(C(=O)NCc4cccs4)cc3cc2c1", "side scatter shift": 3.9}
{"smiles": "COc1ccc(CCN2CCC(Nc3nc4ccccc4n3Cc3ccc(F)cc3)CC2)cc1", "side scatter shift": 35.3}
{"smiles": "O=C(NC1CCCC1)C1CCN(S(=O)(=O)c2cccc3cccnc23)CC1", "side scatter shift": 1.65}
{"smiles": "Cc1oc(-c2ccccc2F)nc1CN1CCC(C(=O)NC2CC2)CC1", "side scatter shift": 2.4}
{"smiles": "Cc1oc(-c2ccc(Cl)cc2)nc1CN1CCC(C(=O)N2CCN(Cc3ccccc3)CC2)CC1", "side scatter shift": 53.7}
{"smiles": "CCN(CC)CCCNC(=O)c1cc(-c2ccc(Cl)c(Cl)c2)on1", "side scatter shift": 36.7}
{"smiles": "COc1cccc(Oc2cnc(N)nc2-c2ccc(OC)cc2O)c1", "side scatter shift": 6.3}
{"smiles": "COc1ccc(N2CCN(CCCNC(=O)C3(S(=O)(=O)c4ccc(Cl)cc4)CC3)CC2)cc1", "side scatter shift": 2.45}
{"smiles": "O=C(O)C1CCCCC1C(=O)Nc1cnn(Cc2ccccc2)c1", "note": "(centres undefined)", "side scatter shift": 5.15}
{"smiles": "Cc1cc(=O)n2nc(N3CCCC(C(=O)NCc4ccco4)C3)sc2n1", "note": "(centres undefined)", "side scatter shift": 4.75}
{"smiles": "CCC(CC)C(=O)Nc1cccc(C(=O)NCc2ccco2)c1", "side scatter shift": 6}
{"smiles": "Cc1cc(O)c(-c2cc(C(=O)Nc3ccc(S(=O)(=O)N4CCOCC4)cc3)[nH]n2)cc1C", "side scatter shift": 9.8}
{"smiles": "CCOC(=O)N1CCC(NC(=O)C2CCCN(Cc3nc(-c4cccc(Cl)c4)oc3C)C2)CC1", "note": "(centres undefined)", "side scatter shift": 5.35}
{"smiles": "Cc1ccc(C2=Nc3ccccc3NC(C)(c3ccc(C)o3)C2)o1", "note": "(centres undefined)", "side scatter shift": 10.1}
{"smiles": "Cc1cccc(-c2nc(CN3CCCC(C(=O)NC4CCC(C)CC4)C3)c(C)o2)c1", "note": "(centres undefined)", "side scatter shift": 5.9}
{"smiles": "Cc1noc(/C=C/c2ccco2)c1S(=O)(=O)N1CCC(C(=O)N2CCc3ccccc3C2)CC1", "side scatter shift": 7.3}
{"smiles": "C=CCn1c(=N)n(CC(O)COc2ccc(OC)cc2)c2ccccc21", "note": "(centres undefined)", "side scatter shift": 10.9}
{"smiles": "CCn1c(=O)cc(OCC(=O)O)c2ccccc21", "side scatter shift": 6.7}
{"smiles": "COc1ccc(-n2cc(-c3ccccc3)c3c(N4CCN(CCO)CC4)ncnc32)cc1", "side scatter shift": 9.55}
{"smiles": "Cn1c(=O)n(C)c2cc(CN3C(=O)OC(C)(C)C3(C)O)ccc21", "note": "(centres undefined)", "side scatter shift": 2.45}
